The nature of assay [1]: qHTS assay to identify small molecule agonists of the androgen receptor (AR) signaling pathway in the presence of an antagonist - cell viability counter screen (AID 1259379).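 Also: MDA-kb2 human breast cancer cells carrying an MMTV luciferase reporter; series mostly up to about 92 µM; nearly all actives have a fitted effect of over 25% in size.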 The essentials:
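Seed MDA-kb2 at 3,000 cells/well; incubate 5 hr, 37C, 0% CO2. Add nilutamide to 3.0uM final, then pin compounds at 15 concentrations. Incubate 16 hr. Add CellTiter-Fluor at 15 hr, read fluorescence after 1 hr.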
(Quantitative high-throughput screening tests each substance at several concentrations.)

A short description of assay [2]: qHTS assay to identify small molecule agonists of the estrogen receptor beta (ER-beta) signaling pathway - cell viability counter screen (AID 1259380). Also: nearly all actives have a fitted effect of over 30% in size. In a few lines: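 CellTiter-Glo read, 30 min RT, same wells as bla assay; cells ER-beta-UAS-bla HEK293T; 16 hr compound, 37C; medium 2% charcoal-stripped FBS.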
Assay [3] in a line: qHTS assay to identify small molecule antagonists of the estrogen receptor beta (ER-beta) signaling pathway - cell viability counter screen (AID 1259382).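 Also: HEK293T cells carrying ER-beta-UAS-bla reporter stimulated with estradiol; series mostly up to about 92 µM; nearly all actives have a fitted effect of over 55% in size.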 In a few lines:
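In this multiplexed counter screen, cells were seeded at 2,000 per well in medium with 2% charcoal-stripped FBS and incubated 6 hr before compound and 1nM final E2 were added. Sixteen hours later, ATP-based luminescence reported viability.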

For assay [4], the target named is Estrogen receptor (Homo sapiens) (UniProt P03372). The assay can be described thus: qHTS assay to identify small molecule agonists of the estrogen receptor alpha (ER-alpha) signaling pathway in the presence of an antagonist (AID 1259383; calls by dose curve; also: nearly all actives have a fitted effect of over 15% in size; also: potency is read from the fitted curve at half-maximal effect; as to activation: top concentration of the series differs between compounds). In a few lines:
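Stably transfected VM7Luc4E2 reporter cells, kept 5 days in charcoal-stripped serum, received ICI-182,780 at 10.0nM final before compound addition. Following 22hr incubation at 37C and 5% CO2, luciferase signal was read by luminescence.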

Assay [5] is described as follows: qHTS assay to identify small molecule agonists or antagonists of the thyroid stimulating hormone receptor (TSHR) signaling pathway - wild type cell line counter screen (AID 1259384; calls by dose curve). In a few lines:
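Wild-type Hek293 cells, 800/well, 18 h at 37C, then compound with Ro20-1724 for 30 min RT. cAMP by HTRF (cAMP-d2/anti-cAMP cryptate), 1 h RT, fluorescence read. 15 concentrations, triplicates.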

For assay [6], the target named is Thyrotropin receptor (Homo sapiens) (UniProt P16473). The assay can be described thus: qHTS assay to identify small molecule antagonists of the thyroid stimulating hormone receptor (TSHR) signaling pathway (AID 1259385; calls by dose curve; also: nearly all actives have a fitted effect of over 20% in size). In a few lines:
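TSHR-HEK293 cells (800/well) plated 18 h, then compounds with Ro20-1724 and TSH at 1.5 ng/mL final, 30 min at room temperature. cAMP quantified by HTRF (cAMP-d2/anti-cAMP-cryptate, 1 h); 15 concentrations in triplicate.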

A short description of assay [7]: qHTS assay to identify small molecule agonists of the estrogen receptor alpha (ER-alpha) signaling pathway in the presence of an antagonist - cell viability counter screen (AID 1259386).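 Also: series mostly up to about 92 µM; cells exposed to compounds for 22 h at 37 °C before the viability read; nearly all actives have a fitted effect of over 30% in size.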 In a few lines:
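Viability counter screen using VM7Luc4E2 (full-length ER-alpha, four ERE-luciferase). The cells were treated with compounds alongside ICI-182,780 10.0nM for 22hr, and live-cell protease fluorescence was quantified with CellTiter-Fluor.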

Assay [8] has as its target Progesterone receptor (Homo sapiens) (UniProt P06401). The experiment in a line: qHTS assay to identify small molecule agonists of the progesterone receptor (PR) signaling pathway (AID 1346784; calls by dose curve; also: nearly all actives have a fitted effect of over 30% in size). The essentials:
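Using charcoal-stripped serum (2%) to limit endogenous steroids, PR-UAS-bla HEK 293T cells received compounds for 16 hr at 37C after 6 hr plating; beta-lactamase FRET fluorescence was recorded following 2 hr substrate loading at room temperature.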

A short description of assay [9]: qHTS assay to identify small molecule antagonists of the progesterone receptor (PR) signaling pathway - cell viability counter screen (AID 1346798). Also: series mostly up to about 92 µM; nearly all actives have a fitted effect of over 50% in size. In a few lines: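 ATP content as viability readout: CellTiter-Glo luminescence, 30 min room temperature, in PR-UAS-bla HEK293T cells after 16 hr compound/R5020 treatment at 37C and 5% CO2.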
Assay [10] is described as follows: qHTS assay to identify small molecule agonists of the progesterone receptor (PR) signaling pathway - cell viability counter screen (AID 1346799; calls by dose curve; also: nearly all actives have a fitted effect of over 45% in size). In a few lines:
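Cytotoxicity in PR-bla HEK293T cells: 16 h compound, 37C; CellTiter-Glo added post-FRET read; luminescence after 30 min RT.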

Assay [11] in a line: qHTS assay to identify small molecule antagonists of the TGF-beta/Smad signaling pathway - cell viability counter screen (AID 1346824). Also: nearly all actives have a fitted effect of over 50% in size. The essentials: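 SBE-bla HEK 293T cells, incubated overnight, then compound plus 0.25 ng/mL TGF-beta1 (stock added) for 5 hr at 37 C. Viability was read in the same wells by CellTiter-Glo luminescence after 30 min at room temperature.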
Assay [12] can be described thus: qHTS assay to identify small molecule agonists of the TGF-beta/Smad signaling pathway - cell viability counter screen (AID 1346829). Also: top concentration of the series differs between compounds; nearly all actives have a fitted effect of over 45% in size. The essentials: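 HEK 293T SBE-bla line, 5 hr compound exposure at 37 C, multiplexed CellTiter-Glo viability read by luminescence.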
The nature of assay [13]: qHTS assay to identify small molecule agonists of the TGF-beta/Smad signaling pathway (AID 1346859; active = well fitted activation curve with a large enough effect in the signal ratio in the repeat runs, not every such curve was filed as active; the % refers to the signal ratio; also: series mostly up to about 77 µM). In a few lines: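 Stable Smad binding element-beta-lactamase HEK 293T cells; 5 hr compound exposure at 37 C under 5% CO2; 2 hr room-temperature substrate step; fluorescence excited at 405 nm, collected at 460 nm and 530 nm.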
For assay [14], the target named is Thyrotropin-releasing hormone receptor (Homo sapiens) (UniProt P34981). The assay can be described thus: qHTS assay to identify small molecule antagonists of the thyrotropin-releasing hormone receptor (TRHR) signaling pathway (AID 1346877; active = well fitted inhibition curve with a large enough effect in the repeat runs, not every such curve was filed as active; also: series mostly up to about 51 µM). In a few lines:
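Following an 18 h incubation at 37 °C and a 2 h calcium dye load, TRHR-HEK293 cells were exposed to compound (5 min, room temperature) and challenged with TRH, 1 nM final.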

The target is the same in assay [15]. The assay can be described thus: qHTS assay to identify small molecule agonists of the thyrotropin-releasing hormone receptor (TRHR) signaling pathway (AID 1346891; calls by dose curve;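 also: HEK293 cells expressing TRHR with calcium dye readout; series mostly up to about 58 µM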). In a few lines:
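In 1536-format, 1500 TRHR-Hek293 cells per well grew 18 h, took up calcium dye for 2 h at 37 °C, received compound, and were read kinetically; 15-point titrations, triplicates.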

Assay [16] in a line: Human pregnane X receptor (PXR) small molecule agonists, qHTS cell viability counter screen (AID 1346977). Also: nearly all actives have a fitted effect of over 50% in size. In a few lines: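 Readout is CellTiter-Fluor fluorescence from PXR-Luc HepG2 cells. Plated cells rested 5hr, then were treated with compounds for 24hr at 37C and 5% CO2, with reagent present during the last hour.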
In assay [17] the target is Androgen receptor (Homo sapiens) (UniProt P10275). The experiment in a line: qHTS assay to identify small molecule agonists of the androgen receptor (AR) signaling pathway in the presence of an antagonist (AID 1259381; calls by dose curve; also: nearly all actives have a fitted effect of over 15% in size). The essentials:
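Test compounds at 15 concentrations were incubated for 16hr with MDA-kb2 reporter cells in presence of 3.0uM nilutamide (final). Signal: ONE-Glo luciferase luminescence.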

Assay [18] deals with Progesterone receptor (Homo sapiens) (UniProt P06401). The assay can be described thus: qHTS assay to identify small molecule antagonists of the progesterone receptor (PR) signaling pathway (AID 1346795; active = well fitted inhibition curve with a large enough effect in the signal ratio in the repeat runs, not every such curve was filed as active; the % refers to the signal ratio). The essentials:
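Inhibition of R5020-induced (1 nM final) beta-lactamase reporter signal in PR-UAS-bla HEK293T cells was scored by FRET fluorescence after overnight (16 hr) compound treatment.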

Results filed as inconclusive are left out. Calls of active or inactive are those of the source. Unless noted, calls follow the shape of the dose curve; as a rule, active = well fitted curve in the direction sought with a large enough effect in the repeat runs; inconclusive = weak or mixed curves; inactive = no such curve, though single readings can be large; an effect the other way counts as inactive or inconclusive.

Chain of Thyrotropin receptor (Homo sapiens) (P16473 whole entry, looked up): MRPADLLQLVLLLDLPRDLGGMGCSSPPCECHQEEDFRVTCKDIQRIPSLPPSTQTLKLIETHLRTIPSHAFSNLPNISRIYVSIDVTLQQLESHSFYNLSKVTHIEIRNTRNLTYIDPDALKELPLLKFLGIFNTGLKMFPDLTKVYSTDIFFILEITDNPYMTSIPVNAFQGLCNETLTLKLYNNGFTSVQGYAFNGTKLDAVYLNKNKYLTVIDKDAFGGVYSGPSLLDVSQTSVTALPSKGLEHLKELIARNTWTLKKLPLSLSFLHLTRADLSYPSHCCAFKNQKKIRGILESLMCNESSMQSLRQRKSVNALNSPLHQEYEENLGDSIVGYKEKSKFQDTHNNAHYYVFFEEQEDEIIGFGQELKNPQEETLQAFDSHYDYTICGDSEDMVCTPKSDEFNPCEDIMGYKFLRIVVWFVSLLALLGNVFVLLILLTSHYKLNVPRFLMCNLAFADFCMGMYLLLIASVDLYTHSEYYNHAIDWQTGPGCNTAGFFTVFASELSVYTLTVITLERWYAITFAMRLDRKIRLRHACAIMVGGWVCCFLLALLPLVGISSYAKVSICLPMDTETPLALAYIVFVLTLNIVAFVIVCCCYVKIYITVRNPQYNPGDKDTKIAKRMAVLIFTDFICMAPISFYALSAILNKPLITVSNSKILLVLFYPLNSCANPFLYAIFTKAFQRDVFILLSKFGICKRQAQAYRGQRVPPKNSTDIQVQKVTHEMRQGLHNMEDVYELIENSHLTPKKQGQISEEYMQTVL
Chain of Estrogen receptor (Homo sapiens) (P03372 whole entry, looked up): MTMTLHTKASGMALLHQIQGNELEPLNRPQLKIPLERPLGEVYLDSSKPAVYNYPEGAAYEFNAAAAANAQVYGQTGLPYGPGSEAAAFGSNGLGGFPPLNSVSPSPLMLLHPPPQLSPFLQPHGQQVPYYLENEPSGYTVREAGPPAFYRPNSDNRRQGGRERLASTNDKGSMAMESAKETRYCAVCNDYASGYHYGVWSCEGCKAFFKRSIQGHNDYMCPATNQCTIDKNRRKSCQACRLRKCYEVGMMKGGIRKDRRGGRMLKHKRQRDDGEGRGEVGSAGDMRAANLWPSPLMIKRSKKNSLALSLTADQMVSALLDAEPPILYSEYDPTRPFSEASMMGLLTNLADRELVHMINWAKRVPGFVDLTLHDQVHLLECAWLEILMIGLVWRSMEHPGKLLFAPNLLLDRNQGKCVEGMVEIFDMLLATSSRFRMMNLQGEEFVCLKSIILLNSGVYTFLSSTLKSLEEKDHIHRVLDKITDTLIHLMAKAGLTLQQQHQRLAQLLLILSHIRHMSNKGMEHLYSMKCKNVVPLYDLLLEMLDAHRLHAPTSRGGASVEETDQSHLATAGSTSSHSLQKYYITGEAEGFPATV
Chain of Progesterone receptor (Homo sapiens) (P06401 whole entry, looked up): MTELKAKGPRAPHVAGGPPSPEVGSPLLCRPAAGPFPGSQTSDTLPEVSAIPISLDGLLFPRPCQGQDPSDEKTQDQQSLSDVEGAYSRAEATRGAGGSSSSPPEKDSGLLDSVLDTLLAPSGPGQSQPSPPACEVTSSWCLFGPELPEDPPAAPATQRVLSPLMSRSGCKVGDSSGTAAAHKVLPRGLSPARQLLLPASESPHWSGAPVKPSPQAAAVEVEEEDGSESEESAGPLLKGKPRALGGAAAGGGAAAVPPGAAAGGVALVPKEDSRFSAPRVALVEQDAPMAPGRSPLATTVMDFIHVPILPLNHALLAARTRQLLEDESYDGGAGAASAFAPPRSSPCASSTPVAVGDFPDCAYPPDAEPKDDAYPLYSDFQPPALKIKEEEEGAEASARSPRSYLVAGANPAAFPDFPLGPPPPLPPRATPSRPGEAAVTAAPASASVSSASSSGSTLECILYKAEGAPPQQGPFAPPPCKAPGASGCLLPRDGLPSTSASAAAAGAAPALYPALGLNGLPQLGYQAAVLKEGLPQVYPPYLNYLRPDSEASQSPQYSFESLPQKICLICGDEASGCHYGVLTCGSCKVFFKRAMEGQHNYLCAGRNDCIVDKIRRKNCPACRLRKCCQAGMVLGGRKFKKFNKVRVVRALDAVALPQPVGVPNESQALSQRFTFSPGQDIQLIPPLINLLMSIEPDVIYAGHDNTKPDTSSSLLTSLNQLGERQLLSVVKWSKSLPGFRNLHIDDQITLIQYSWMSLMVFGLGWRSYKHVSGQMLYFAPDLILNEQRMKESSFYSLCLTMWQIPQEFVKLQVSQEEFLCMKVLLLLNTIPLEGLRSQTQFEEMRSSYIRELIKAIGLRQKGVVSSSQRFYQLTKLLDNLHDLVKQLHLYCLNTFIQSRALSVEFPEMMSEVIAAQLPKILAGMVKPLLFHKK
Chain of Thyrotropin-releasing hormone receptor (Homo sapiens) (P34981 whole entry, looked up): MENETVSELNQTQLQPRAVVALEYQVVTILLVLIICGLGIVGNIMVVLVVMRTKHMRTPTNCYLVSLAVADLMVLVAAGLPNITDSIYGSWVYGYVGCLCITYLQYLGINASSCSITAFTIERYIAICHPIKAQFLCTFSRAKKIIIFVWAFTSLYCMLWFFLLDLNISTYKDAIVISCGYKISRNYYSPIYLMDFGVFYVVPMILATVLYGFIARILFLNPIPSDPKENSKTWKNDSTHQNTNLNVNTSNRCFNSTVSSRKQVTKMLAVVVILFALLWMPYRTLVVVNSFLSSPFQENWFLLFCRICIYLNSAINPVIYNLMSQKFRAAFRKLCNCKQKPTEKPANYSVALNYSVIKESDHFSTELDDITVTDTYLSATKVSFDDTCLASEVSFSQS
Chain of Androgen receptor (Homo sapiens) (P10275 whole entry, looked up): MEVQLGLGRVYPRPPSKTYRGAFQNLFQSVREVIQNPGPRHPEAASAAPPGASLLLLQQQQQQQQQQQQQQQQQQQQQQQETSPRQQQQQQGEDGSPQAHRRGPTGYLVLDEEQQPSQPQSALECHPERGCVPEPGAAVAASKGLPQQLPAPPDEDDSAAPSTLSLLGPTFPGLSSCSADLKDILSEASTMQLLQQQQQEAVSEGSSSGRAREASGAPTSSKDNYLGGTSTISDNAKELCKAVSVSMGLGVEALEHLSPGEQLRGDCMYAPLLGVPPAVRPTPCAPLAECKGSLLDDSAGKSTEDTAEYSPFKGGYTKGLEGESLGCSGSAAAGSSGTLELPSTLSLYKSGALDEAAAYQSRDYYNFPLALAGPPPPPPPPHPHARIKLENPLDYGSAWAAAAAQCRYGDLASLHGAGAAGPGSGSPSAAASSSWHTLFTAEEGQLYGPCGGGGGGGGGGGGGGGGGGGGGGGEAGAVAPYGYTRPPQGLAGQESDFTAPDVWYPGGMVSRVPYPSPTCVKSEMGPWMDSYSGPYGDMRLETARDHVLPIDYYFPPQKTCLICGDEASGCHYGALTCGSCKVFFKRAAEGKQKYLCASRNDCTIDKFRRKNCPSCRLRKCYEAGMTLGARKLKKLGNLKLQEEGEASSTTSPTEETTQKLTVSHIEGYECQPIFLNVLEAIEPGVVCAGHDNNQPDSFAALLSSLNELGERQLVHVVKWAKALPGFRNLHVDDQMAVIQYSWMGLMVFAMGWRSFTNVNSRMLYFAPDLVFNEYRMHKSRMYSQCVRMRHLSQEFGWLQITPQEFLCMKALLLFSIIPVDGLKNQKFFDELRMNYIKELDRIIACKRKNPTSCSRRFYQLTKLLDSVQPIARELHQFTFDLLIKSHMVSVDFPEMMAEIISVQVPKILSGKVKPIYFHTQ

Consider `Cl[Si](Cl)(c1ccccc1)c1ccccc1`, for which the Potency result in assay [1], in assay [2], in assay [3], in assay [4], in assay [6] and in assay [7] was “inactive” each time. Also, the Potency entry in assay [8], in assay [9], in [10], in [11], in [12] and in assay [13] was “inactive” in each case. The Potency entry in [14] and in assay [16] was “inactive” in each case. In addition, the result in assay [5] and in [15] was inactive.
With `ClCCl`, the Potency entry in assay [1], in [2], in assay [3], in assay [4], in assay [7] and in assay [8] was “inactive” throughout. The Potency result in [18], in assay [9], in assay [10], in assay [11], in [12] and in [13] was “inactive” throughout. Moreover, the Potency result in assay [14] and in assay [16] was “inactive” throughout. The result in [17] and in assay [15] was inactive.
On to `Cc1cc(=O)oc2cc(O)cc(O)c12`, for which the Potency result in [1], in [2], in assay [3], in assay [4], in assay [7] and in assay [18] was “inactive” throughout. Moreover, the Potency entry in assay [9], in assay [11], in assay [12], in assay [14] and in assay [16] was “inactive” in each case. Also, the outcome in [17], in assay [5] and in [15] was inactive.
Consider `COc1ccc(-c2coc3cc(O)ccc3c2=O)cc1`, for which the Potency entry in assay [1], in assay [2], in [3], in assay [6], in assay [7] and in assay [8] was “inactive” in each case. For the same compound, the Potency entry in [11], in assay [12], in assay [13], in assay [14] and in assay [16] was “inactive” each time. Besides, in assay [4], the Potency was 1090 nM (active). The call in [5] and in assay [15] was inactive.
In the case of `C=CC(C)(CCC=C(C)C)OC=O` (stereo not drawn), the Potency result in [1], in [2], in [3], in assay [4], in assay [6] and in assay [7] was “inactive” in each case. Moreover, the Potency result in assay [8], in [18], in assay [9], in [10], in assay [11] and in [12] was “inactive” throughout. The Potency result in assay [13] and in [16] was “inactive” each time. For the same compound, the outcome in [5] was inactive.
For `Cc1c(F)c(N2CCNC(C)C2)cc2c1c(=O)c(C(=O)O)cn2C1CC1` (stereo not drawn), the Potency result in [1], in [2], in assay [3], in assay [4], in [6] and in assay [7] was “inactive” in each case. Further, the Potency entry in [8], in assay [18], in [9], in assay [10], in assay [11] and in assay [12] was “inactive” each time. Besides, in assay [5], the compound was classed as inactive.
`CC(C)CCCCCOC(=O)CCS`: the Potency entry in assay [1], in assay [2], in assay [3], in assay [4], in assay [6] and in [7] was “inactive” each time. Moreover, the Potency entry in [8], in assay [18], in [9], in [11], in assay [12] and in assay [13] was “inactive” in each case. Besides, in assay [14], the Potency result was “inactive”. The compound was called inactive in assay [5] and in assay [15].

The record behind these values is PubChem BioAssay (Tox21).
